Screening results from PubChem BioAssay.
IDE exosite FP – displaces the probe from the exo-site of human IDE. P14735. purified IDE, FL-6b probe fluorescence polarization; hits give low values. z-score at 20 µM. actives 6.3% (n = 17,000);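 active means z-score of -3 or lower, meaning strong loss of probe binding signal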;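 further: His-tagged human IDE residues 42-1019 made in E. coli with 30 nM FL-6b probe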
Target sequence (P14735 42-1019 limits assumed): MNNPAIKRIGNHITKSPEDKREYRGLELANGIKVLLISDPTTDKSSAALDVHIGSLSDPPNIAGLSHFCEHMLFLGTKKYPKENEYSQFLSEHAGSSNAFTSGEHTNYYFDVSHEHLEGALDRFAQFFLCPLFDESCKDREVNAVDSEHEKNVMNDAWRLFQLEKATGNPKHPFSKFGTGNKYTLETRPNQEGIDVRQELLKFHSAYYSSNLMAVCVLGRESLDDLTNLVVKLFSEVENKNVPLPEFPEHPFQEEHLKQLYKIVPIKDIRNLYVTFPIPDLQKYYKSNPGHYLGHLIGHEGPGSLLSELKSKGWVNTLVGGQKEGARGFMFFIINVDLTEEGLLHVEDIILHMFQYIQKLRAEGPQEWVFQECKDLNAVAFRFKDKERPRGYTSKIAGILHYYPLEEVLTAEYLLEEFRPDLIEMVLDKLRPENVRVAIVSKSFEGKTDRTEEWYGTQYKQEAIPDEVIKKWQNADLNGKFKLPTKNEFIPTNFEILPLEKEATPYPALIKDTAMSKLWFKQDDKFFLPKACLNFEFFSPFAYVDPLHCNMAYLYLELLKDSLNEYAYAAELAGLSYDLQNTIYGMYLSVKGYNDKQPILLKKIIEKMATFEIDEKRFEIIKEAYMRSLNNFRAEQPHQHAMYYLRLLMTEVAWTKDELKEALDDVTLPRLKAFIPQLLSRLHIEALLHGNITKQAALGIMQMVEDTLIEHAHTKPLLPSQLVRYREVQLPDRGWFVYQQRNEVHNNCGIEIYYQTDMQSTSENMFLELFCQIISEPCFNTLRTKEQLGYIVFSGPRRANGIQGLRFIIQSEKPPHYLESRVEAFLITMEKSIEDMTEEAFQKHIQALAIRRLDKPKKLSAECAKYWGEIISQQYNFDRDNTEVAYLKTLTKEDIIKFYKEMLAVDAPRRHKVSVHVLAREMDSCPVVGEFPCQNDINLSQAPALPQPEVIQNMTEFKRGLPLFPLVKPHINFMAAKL
Large screens that a line does not name were inactive; ! = not active in a repeat. Shown is part of a subset that was picked to be rich in hits.

Cc1cccc(-c2ccc([C@@H]3[C@@H](CO)N4CCCCN(S(=O)(=O)c5cccs5)C[C@@H]34)cc2)c1	IDE exosite FP -3.8
O=C(NC1CCCCC1)N1CC(=O)N2[C@H](C1)[C@@H](c1ccc(-c3ccccc3)cc1)[C@@H]2CO	IDE exosite FP -9.1
C[C@@H]1CCCCO[C@@H](CN(C)C(=O)Cc2ccccc2)[C@H](C)CN([C@@H](C)CO)C(=O)c2cc(NS(C)(=O)=O)ccc2O1	none
COc1cccc(C#Cc2ccc([C@H]3[C@H](CO)N4C(=O)CN(C(=O)c5ccncc5)C[C@@H]34)cc2)c1	IDE exosite FP -8.4
CC(=O)N1[C@H](CO)[C@H](c2ccc(C3=CCCC3)cc2)[C@@H]1CNC(=O)CC1CC1	none
O=S(=O)(c1cccs1)N1CCCCN2[C@@H](CO)[C@@H](c3ccc(-c4ccccc4)cc3)[C@@H]2C1	none
COC(=O)[C@H]1[C@H](CO)[C@H]2Cn3c(ccc(-c4ccccc4OC)c3=O)[C@H]2N1C(=O)c1cnccn1	none
O=C(CN1CCOCC1)N1CCCCN2[C@H](CO)[C@@H](c3ccc(C#Cc4ccccc4)cc3)[C@@H]2C1	IDE exosite FP -6.17
C/C=C/c1ccc(C2[C@H]3CNC[C@@H]2N3S(=O)(=O)Cc2ccccc2)cc1 (stereo partly specified)	none
COc1ccccc1-c1ccc([C@H]2[C@@H](C#N)N(C(=O)C3CCOCC3)[C@H]2CO)cc1	IDE exosite FP -6.9
CC(C)NC(=O)N1CCCCN2[C@H](CO)[C@@H](c3ccc(C#C[C@@H](C)O)cc3)[C@@H]2C1	none
COc1ccc2c3c([nH]c2c1)[C@H](CO)N(Cc1ccncc1)CC31CN(C(=O)CN(C)C)C1	none
COc1cc(CN2CC3(CCN(C(=O)Nc4c(C)noc4C)CC3)c3c(n(C)c4cc(OC)ccc34)[C@@H]2CO)cc(OC)c1	IDE exosite FP -3.4
O=C(CN1CCOCC1)N1CCCCN2[C@H](CO)[C@H](c3ccc(-c4ccccc4F)cc3)[C@@H]2C1	none
CO[C@@H](CN(C)C(=O)C1CCOCC1)[C@H](C)CN([C@H](C)CO)S(=O)(=O)c1ccccc1	none
CCC(=O)Nc1ccc2c(c1)C(=O)N(C)C[C@H](OC)[C@H](C)CN(Cc1nccs1)[C@@H](C)CO2	none
CCC(=O)N1CC[C@H]2[C@H](CO)Nc3ccc(C#Cc4ccccc4F)cc3[C@H]21	none
Cc1cccc(-c2ccc([C@@H]3[C@@H](CO)N4CCCCN(C(=O)NC(C)C)C[C@@H]34)cc2)c1	IDE exosite FP -5.5
COc1ccccc1-c1ccccc1[C@H]1[C@@H](CO)N(C(=O)C2CCC2)[C@H]1C#N	none
Cc1cc(C(=O)Nc2ccc3c(c2)C(=O)N(C)[C@H]2CC[C@@H](CC(=O)NCc4ccc(-c5ccccc5)cc4)O[C@H]2CO3)no1	none
CCC(=O)N1[C@H](CN(C)C(C)=O)[C@@H](c2ccc(-c3ccccc3)cc2)[C@@H]1CO	none
Cc1ccc(S(=O)(=O)N(C)C[C@@H]2OCCCC[C@@H](C)Oc3ccc(NC(=O)c4ccncc4)cc3C(=O)N([C@@H](C)CO)C[C@H]2C)cc1	none
O=C1CN(S(=O)(=O)Cc2ccccc2)C[C@@H]2[C@H](c3ccc(C#Cc4cccnc4)cc3)[C@@H](CO)N12	none
C/C=C/c1ccc([C@H]2[C@@H](CO)N(c3nc(C)c(C)s3)[C@@H]2CNCC(C)C)cc1	none
COc1ccccc1NC(=O)N1CC(=O)N2[C@@H](CO)[C@H](c3ccc(C#CC(C)C)cc3)[C@@H]2C1	none
COCC#Cc1ccc([C@@H]2[C@H]3CN(C(=O)CN4CCOCC4)CC(=O)N3[C@H]2CO)cc1	none
C(=C\c1ccc(C2[C@@H]3CN(Cc4ccccn4)C[C@H]2N3)cc1)/c1ccccc1 (stereo partly specified)	IDE exosite FP -5.2
CN(C)C(=O)c1ccc(-c2ccc(C3[C@@H]4CN(C(=O)Cc5ccncc5)C[C@H]3N4)cc2)cc1 (stereo partly specified)	none
CC(C)CC#Cc1ccc([C@@H]2[C@@H](CO)N3C(=O)CN(C(=O)Cc4cccnc4)C[C@@H]23)cc1	none
N#C[C@H]1[C@@H](c2ccccc2)[C@H](CO)N1C(=O)Cc1ccccc1	none
COc1cccc(-c2ccc([C@@H]3[C@@H](CO)N4C(=O)CN(C(=O)CN5CCOCC5)C[C@H]34)cc2)c1	IDE exosite FP -3.8
O=C(c1ccc2c(c1)OCO2)N1C[C@@H]2N[C@H](C1)C2c1ccc(/C=C/c2ccccc2)cc1 (stereo partly specified)	none
COc1ccccc1-c1ccc([C@@H]2[C@H]3CN(S(=O)(=O)c4cn(C)cn4)CCCCN3[C@H]2CO)cc1	IDE exosite FP -8.4
C(=C\c1ccc(C2[C@@H]3CN(Cc4nccs4)C[C@H]2N3)cc1)/c1ccccc1 (stereo partly specified)	none
O=C(NC[C@@H]1N[C@@H](CO)[C@@H]1c1ccccc1)C1CC1	none
COc1ccccc1CN1C[C@@H]2N[C@H](C1)C2c1ccc(-c2ccc(C(=O)N(C)C)cc2)cc1 (stereo partly specified)	none
O=C(CN1CCOCC1)N1C[C@@H]2N[C@H](C1)C2c1ccc(/C=C/c2ccccc2)cc1 (stereo partly specified)	none
CCCC(=O)N1CCC2(CC1)CN(Cc1ccc(Cl)cc1)[C@@H](CO)c1[nH]c3cc(OC)ccc3c12	none
COc1ccccc1NC(=O)N1CCCCN2[C@H](C1)[C@H](c1ccc(-c3cccc(C)c3)cc1)[C@@H]2CO	none
CCCNC[C@H]1[C@@H](c2ccc(-c3cccc(C#N)c3)cc2)[C@@H](CO)N1C(C)=O	none
COCC(=O)N1CC[C@H]2[C@H](CO)Nc3ccc(C#Cc4ccc(F)cc4)cc3[C@H]21	none
N#C[C@@H]1[C@H](c2ccc(C#Cc3ccccc3F)cc2)[C@H](CO)N1C(=O)c1cccnc1	none
CO[C@@H]1CC[C@@H]2CCOc3c(C#N)cccc3C(=O)N(C)C[C@H](c3ccccc3)CC(=O)N(C)C[C@H]1O2	none
O=C1CN(Cc2ccc(F)cc2)C[C@@H]2[C@H](c3ccc(-c4ccccc4)cc3)[C@H](CO)N12	none
COc1cccc(NC(=O)Nc2ccc3c(c2)C(=O)N(C)C[C@@H](OC)[C@H](C)CN[C@H](C)CO3)c1	none
Cc1cccc(-c2ccc([C@H]3[C@@H](CO)N4CCCCN(C(=O)NC(C)C)C[C@@H]34)cc2)c1	IDE exosite FP -6
CCC(=O)N1[C@H](CO)[C@@H](c2ccc(-c3cccnc3)cc2)[C@@H]1CN(CC)C(C)=O	none
C[C@@H]1CCCCO[C@H](CN(C)S(=O)(=O)c2cn(C)cn2)[C@@H](C)CN([C@@H](C)CO)C(=O)c2cc(NC(=O)Nc3cccc4ccccc34)ccc2O1	none
CC(C)NC(=O)N1CCCCN2[C@H](CO)[C@H](c3ccc(C#Cc4ccccc4F)cc3)[C@H]2C1	IDE exosite FP -4.49
C[C@@H]1CN([C@H](C)CO)C(=O)c2ccccc2-c2ccccc2CO[C@@H]1CN(C)C(=O)c1cc(Cl)cc(Cl)c1	none
Cc1ccccc1S(=O)(=O)N1[C@@H](C#N)[C@@H](c2ccc(-c3ccc(F)cc3)cc2)[C@@H]1CO	none
COc1ccccc1-c1ccccc1[C@@H]1[C@@H](CO)N(C(=O)C2CCOCC2)[C@H]1C#N	none
CC(C)NC(=O)N1CC(=O)N2[C@H](CO)[C@H](c3ccc(/C=C/c4ccccc4)cc3)[C@@H]2C1	none
COc1ccc(NC(=O)N2CCCCN3[C@@H](CO)[C@@H](c4ccc(-c5ccccc5C)cc4)[C@@H]3C2)cc1	IDE exosite FP -4.5
CCS(=O)(=O)NCC[C@@H]1CC[C@H](NS(=O)(=O)c2ccccc2C)[C@H](CO)O1	none
O=C(C1CCOCC1)N1C[C@@H]2N[C@H](C1)C2c1ccc(/C=C/c2ccccc2)cc1 (stereo partly specified)	IDE exosite FP -7.6!
COc1ccccc1-c1ccc([C@H]2[C@@H](C#N)N[C@@H]2CO)cc1	none
COc1ccccc1-c1ccc([C@H]2[C@H]3CN(C(=O)c4ccncc4)CCCCN3[C@H]2CO)cc1	none
